In PubChem BioAssay:
Records with an inconclusive call do not appear. Calls of active or inactive are those of the source.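 How the source made its calls, unless noted: active means viability at or under a set limit in both replicates, limit being median viability minus 3 SD (cut at about 48% in these data, passing the limit was not always enough); inconclusive means at or under the limit in just one replicate; inactive means at or above the limit in both replicates.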

Experiments:
[1] = reduced viability of SK-BR-3 breast cancer cells – cell-based, 24 h, human, pilot screen (AID 572;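 active means viability at or below 10% of carrier control in both of two separate runs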;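 further: compound exposure lasted between 18 and 24 h rather than exactly 24 h; 100% = carrier-treated control wells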); settings: SK-BR-3 viability, CellTiter-Glo luminescence, at 10 µM, stronger effect = lower value
[2] = HUVEC growth inhibition – cell-based, human, primary screen (AID 575;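 active means viability at or below 30% in both replicate assays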;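 further: 100% = median of untreated cell wells with 0.1% DMSO on each plate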); settings: HUVEC proliferation, CellTiter-Glo luminescence, 72 h; at 10 µM; stronger effect = lower value
[3] = H69AR cell proliferation blockers – human, duplicate replicates, primary screen (AID 580); settings: H69AR lung tumor cells viability, ATP luminescence, 72 h; at 10 µM; stronger effect = lower value;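 further: 100% = mean luminescence of untreated wells and 0% = no signal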
[4] = MRP1 drug-resistance reversers in H69AR cells – cell-based, doxorubicin co-treatment, pilot screen (AID 601;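 active means viability loss from added drug above about 55%, and viability with drug at most 40%, in both replicates, limit read from the data, passing the limit was not always enough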); settings: CellTiter-Glo, 72 h, at 10 µM; for differential viability (reversal): stronger effect = higher value
[5] = yeast transport mutant growth inhibition pilot in 384-well plates, post-Golgi transport modulator project (AID 636; in the data active means inhibition above about 31%); settings: absorbance 615 nm, about 18 h, stronger effect = higher value
[6] = growth suppression of yeast trafficking mutant, preliminary HTS, modulators of trafficking downstream of Golgi apparatus project, 1536-format plate, OD 615 nm (AID 637; in the data active means inhibition above about 30%); settings: yeast transport mutant growth, absorbance 615 nm, 18 h; stronger effect = higher value
[7] = S. cerevisiae growth inhibition in permissive medium (OD615), pilot counter-assay for S. cerevisiae lifespan shortening project, permissive growth control (AID 705;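 active means growth inhibition above 25% in both replicates, a cutoff set 3 SD above the mean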); settings: OD615, 24 h, at 10 µM, stronger effect = higher value
[8] = S. cerevisiae growth inhibition in restrictive medium, OD615, pilot screen, restrictive growth control, yeast lifespan reduction project (AID 706;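 active means growth inhibition above a set limit, 3 SD over mean compound inhibition, in both replicates, cut at about 43% in these data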;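 further: modified DeaD lifespan yeast strain shifted to restrictive glucose medium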); settings: OD615, 48 h, at 10 µM, stronger effect = higher value
[9] = doxorubicin toxicity protection in MRP-1 cells – H69AR cells, CellTiter-Glo, duplicate, MRP-1 activator project, pilot screen (AID 807;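 active means viability increase at or above a cutoff of the median across tested compounds plus 3 SD, cut at about 8.5% in these data, passing the limit was not always enough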;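 further: compound pretreatment 18-22 h then 72 h combined with doxorubicin; 0% = doxorubicin alone and 100% = vehicle without doxorubicin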); settings: H69AR viability with doxorubicin, CellTiter-Glo luminescence; at 10 µM; stronger effect = higher value
[10] = viability of PTEN-null HCT116 cells – cell-based, HCT116 clonal line, CellTiter-Glo, pilot screen (AID 824;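 active means viability at or below 27.92% in each of two runs, the all-compound median minus 4 SD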;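 further: 0% = 20 µM Hyamine control and 100% = vehicle cell control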); settings: HCT116 PTEN-deleted viability, 60 h, at 10 µM, stronger effect = lower value
[11] = RAM pathway blockade in budding yeast – dse1pr::URA3 reporter, 5-FOA selection, pilot screen (AID 869;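 active means inhibition over a set limit, the all-compound mean plus 3 SD, in both replicate runs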;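 further: 0% = DMSO wells with no growth and 100% = 10 µM 1-NA-PP1 with full growth; RAM network block rescues cells from 5-FOA so hits raise OD615 growth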); settings: S. cerevisiae dse1pr::URA3 5-FOA growth, OD615, 2 d; at 10 µM; stronger effect = higher value; strain carries analog-sensitive mutant Cbk1 kinase
[12] = RAM signaling pathway blockade in yeast – S. cerevisiae, Pdr1DBD-CYC8 efflux-inhibited sensitized strain, primary screen (AID 1298;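 active means RAM network inhibition above 8.4% in each of two replicates, 3 SD over the compound average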;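 further: 0% = DMSO untreated cells without growth and 100% = 10 µM 1-NA-PP1 full growth; higher means more yeast growth rescued from 5-FOA killing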); settings: S. cerevisiae cbk1-as DSE1-URA3 strain, 5-FOA growth OD615, 2 d; at 50 µM; stronger effect = higher value
[13] = viability of HCT116 without oncogenic beta-catenin – human colon tumor cells, pilot screen (AID 823;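 active means cell viability at or below a set limit in both duplicate runs, the limit being the all-compound median minus 4 SD, cut at about 23% in these data, passing the limit was not always enough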;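 further: 0% = wells killed by 20 µM Hyamine and 100% = untreated DMSO cell wells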); settings: HCT116 beta-catenin knockout viability, CellTiter-Glo, 60 h; at 10 µM; stronger effect = lower value
[14] = H69AR cells + 2 uM doxorubicin, measured here: viability with 2 uM doxorubicin, stronger effect = lower value
[15] = H69AR cells, compound alone cytotoxicity

O=C(Nc1cnccn1)c1cccs1
inactive: viability [1] 115% | viability [2] 106% | viability [3] 99% | differential viability (reversal) ([4]; H69AR cells + 2 uM doxorubicin) 7.32% | inhibition [5] -10.8% | inhibition [6] 1.77% | growth inhibition [7] -10.4% | growth inhibition [8] 1.52% | viability increase [9] -2.25% | viability [10] 94.2% | inhibition [11] 0.89% | RAM network inhibition [12] 7.21%
99%: viability [4, 15]
91.7%: viability [4, 14]

FC(F)(F)c1cc(-c2ccco2)nc(NCc2ccco2)n1
inactive: viability [1] 119% | viability [2] 101% | viability [3] 62.2% | differential viability (reversal) ([4]; H69AR cells + 2 uM doxorubicin) -15.6% | inhibition [5] -2.7% | inhibition [6] 24.2% | growth inhibition [7] 3.24% | growth inhibition [8] -11.4% | viability increase [9] -6.31% | viability [10] 59.1% | inhibition [11] 1.14% | RAM network inhibition [12] -0.41%
77.8%: viability [4, 14]
62.2%: viability [4, 15]

COC(=O)c1[nH]c2c(c1C)C(=O)CC(c1cc(OC)ccc1OC)C2 (stereo not drawn)
51.9%: viability [4, 14]
active: viability [3] 14.9%
14.9%: viability [4, 15]
inactive: viability [1] 98.5% | differential viability (reversal) ([4]; H69AR cells + 2 uM doxorubicin) -37% | inhibition [5] -6.8% | inhibition [6] -6.33% | growth inhibition [7] -10.4% | growth inhibition [8] -8.8% | viability increase [9] -5.77% | viability [13] 34.6% | viability [10] 29.4% | RAM network inhibition [12] 1.94%

O=C(CCCn1c(=O)[nH]c2ccsc2c1=O)N1CCN(c2ccccn2)CC1
inactive: viability [1] 89% | viability [2] 99.5% | viability [3] 101% | differential viability (reversal) ([4]; H69AR cells + 2 uM doxorubicin) 6.23% | inhibition [5] -6.4% | inhibition [6] -0.18% | growth inhibition [7] -0.715% | growth inhibition [8] 2.48% | viability increase [9] -4.76% | viability [13] 100% | inhibition [11] 2.25% | RAM network inhibition [12] 4.21%
94.5%: viability [4, 14]
101%: viability [4, 15]

COc1cc(C(=O)N2CCN(c3cc(Cl)ccc3Cl)CC2)cc(OC)c1OC
84.1%: viability [4, 14]
29.8%: viability [4, 15]
inactive: viability [1] 77.5% | differential viability (reversal) ([4]; H69AR cells + 2 uM doxorubicin) -54.3% | inhibition [5] -4.27% | inhibition [6] 0% | growth inhibition [7] -13.2% | growth inhibition [8] -8.44% | viability increase [9] -6.62% | inhibition [11] 0.575% | RAM network inhibition [12] 2.03%
active: viability [2] 20.1% | viability [3] 29.8% | viability [10] 21.5%

Cc1cc(NC(=O)CS(=O)(=O)c2cn(Cc3ccccc3Cl)c3ccccc23)no1
81%: viability [4, 14]
inactive: viability [1] 92% | viability [2] 79.2% | viability [3] 92.1% | differential viability (reversal) ([4]; H69AR cells + 2 uM doxorubicin) 11.1% | inhibition [5] -5.2% | inhibition [6] 5.82% | growth inhibition [7] -4.35% | growth inhibition [8] -0.555% | viability increase [9] -2.24% | viability [10] 47.8% | inhibition [11] 2.17% | RAM network inhibition [12] 3.11%
92.1%: viability [4, 15]

O=C(CCn1[nH]c(=O)c2ccccc2c1=O)NCCO
89.3%: viability [4, 15]
91.9%: viability [4, 14]
inactive: viability [1] 78% | viability [2] 118% | viability [3] 89.3% | differential viability (reversal) ([4]; H69AR cells + 2 uM doxorubicin) -2.56% | inhibition [5] -7.07% | inhibition [6] -7.27% | growth inhibition [7] -16.2% | growth inhibition [8] -13.6% | viability increase [9] -0.03% | viability [13] 102% | viability [10] 102% | inhibition [11] 0.26% | RAM network inhibition [12] 0.2%

Cc1cc(NC(=O)CSc2nc3c(c(-c4cccnc4)c2C#N)CCC3)no1
84.3%: viability [4, 14]
90.9%: viability [4, 15]
inactive: viability [1] 65% | viability [2] 111% | viability [3] 90.9% | differential viability (reversal) ([4]; H69AR cells + 2 uM doxorubicin) 6.63% | inhibition [5] -5.6% | inhibition [6] -3.09% | growth inhibition [7] 2.25% | growth inhibition [8] 1.02% | viability increase [9] 0.51% | viability [13] 101% | viability [10] 98.5% | inhibition [11] 1.75% | RAM network inhibition [12] 5.05%

CC12CN3CCN(CC(C3)C1(O)CN1CCCCC1)C2 (stereo not drawn)
89.2%: viability [4, 14]
92.5%: viability [4, 15]
inactive: viability [1] 119% | viability [2] 95.5% | viability [3] 92.5% | differential viability (reversal) ([4]; H69AR cells + 2 uM doxorubicin) 3.25% | inhibition [5] -8.13% | inhibition [6] -0.18% | growth inhibition [7] -9.73% | growth inhibition [8] -6.28% | viability increase [9] -1.63% | viability [13] 88.3% | viability [10] 85.1% | inhibition [11] 1.06% | RAM network inhibition [12] 1.07%

CCc1c(C)n([O-])c2c([n+]1=O)CCC2
97%: viability [4, 14]
103%: viability [4, 15]
inactive: viability [1] 104% | viability [2] 89.2% | viability [3] 103% | differential viability (reversal) ([4]; H69AR cells + 2 uM doxorubicin) 5.73% | inhibition [5] -5.54% | inhibition [6] -2.62% | growth inhibition [7] -8.65% | growth inhibition [8] -5.88% | viability increase [9] -0.78% | viability [13] 99.4% | viability [10] 102% | inhibition [11] 0.88% | RAM network inhibition [12] 3.44%

O=C(Nc1ccncc1)c1cc2ccccc2o1
inactive: viability [1] 113% | viability [2] 101% | viability [3] 105% | differential viability (reversal) ([4]; H69AR cells + 2 uM doxorubicin) 13.8% | inhibition [5] -0.4% | inhibition [6] -0.36% | growth inhibition [7] -10.7% | growth inhibition [8] -6.96% | viability increase [9] -0.51% | viability [13] 95.7% | viability [10] 95.9% | inhibition [11] 1.73% | RAM network inhibition [12] 4.22%
105%: viability [4, 15]
91.1%: viability [4, 14]
